Records with an inconclusive call do not appear. The source made the active and inactive calls. Calls come from the whole dose curve; as a rule, active = well fitted curve in the direction sought with a large enough effect; inconclusive = small, poorly fitted or top-dose-only effect, or another doubt; inactive = no such curve, though single readings can be large; an effect the other way counts as inactive or inconclusive.
Columns and labels:
[1] = Quantitative High-Throughput drug screen in 47 multiple myeloma cell lines against the NCATS MIPE library collection: MMM1_PLB cell viability assay (AID 1918976); note: nearly all actives have a fitted effect of over 35% in size
Summary of the method: (§1)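 Inhibition of viability over 48 h was scored by ATP content (CellTiter-Glo) in 500-cell wells. Zero and full viability were defined by media-only and DMSO-only wells.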

[2] = Quantitative High-Throughput drug screen in 47 multiple myeloma cell lines against the NCATS MIPE library collection: MOLP8_DSMZ cell viability assay (AID 1918977); note: nearly all actives have a fitted effect of over 45% in size
Summary of the method: as §1

[3] = Quantitative High-Throughput drug screen in 47 multiple myeloma cell lines against the NCATS MIPE library collection: LP1_DSMZ cell viability assay (AID 1918982); note: nearly all actives have a fitted effect of over 35% in size
Summary of the method: as §1

[4] = Quantitative High-Throughput drug screen in 47 multiple myeloma cell lines against the NCATS MIPE library collection: KMS28PE_JCRB cell viability assay (AID 1918983); note: nearly all actives have a fitted effect of over 35% in size
Summary of the method: as §1

[5] = Quantitative High-Throughput drug screen in 47 multiple myeloma cell lines against the NCATS MIPE library collection: KMS34_JCRB cell viability assay (AID 1918985); note: nearly all actives have a fitted effect of over 40% in size
Summary of the method: as §1

[6] = Quantitative High-Throughput drug screen in 47 multiple myeloma cell lines against the NCATS MIPE library collection: NCIH929_DSMZ cell viability assay (AID 1918978); note: nearly all actives have a fitted effect of over 35% in size
Summary of the method: as §1

[7] = Quantitative High-Throughput drug screen in 47 multiple myeloma cell lines against the NCATS MIPE library collection: MM1S_ATCC cell viability assay (AID 1918980); note: nearly all actives have a fitted effect of over 45% in size
Summary of the method: as §1

[8] = Quantitative High-Throughput drug screen in 47 multiple myeloma cell lines against the NCATS MIPE library collection: L363_DSMZ cell viability assay (AID 1918984); note: nearly all actives have a fitted effect of over 40% in size
Summary of the method: as §1

[9] = Quantitative High-Throughput drug screen in 47 multiple myeloma cell lines against the NCATS MIPE library collection: OCIMY1_PLB cell viability assay (AID 1918979); note: nearly all actives have a fitted effect of over 35% in size; for viability: series mostly up to about 46 µM
Summary of the method: as §1

[10] = Quantitative High-Throughput drug screen in 47 multiple myeloma cell lines against the NCATS MIPE library collection: MM1R_ATCC cell viability assay (AID 1918981); note: nearly all actives have a fitted effect of over 35% in size
Summary of the method: as §1

Measured: Potency
Potency is the fitted concentration of half-maximal effect.

CCOc1cc(C(=O)Nc2ccc(Cl)c(-c3nc4ccccc4[nH]3)c2)cc(OCC)c1OCC
active: [1] 20.9 µM | [3] 14.8 µM
inactive: [2] | [4] | [5]

COc1ccc(COc2cc3oc(=O)c4cc(C(C)O)ccc4c3cc2OC)cc1 (stereo unspecified)
active: [1] 18.7 µM | [2] 18.7 µM | [6] 26.4 µM | [7] 13.2 µM | [4] 23.5 µM | [8] 5.26 µM | [5] 18.7 µM

CNC(=O)c1ccc(C)c(-n2c(C)cc(OCc3ccc(F)cc3F)c(Br)c2=O)c1
active: [1] 18.7 µM | [6] 5.9 µM

Cc1ccc(-n2nc(C(C)(C)C)cc2NC(=O)Nc2ccc(OCCN3CCOCC3)c3ccccc23)cc1
inactive: [9] | [3]
active: [1] 20.9 µM | [6] 0.59 µM | [7] 4.18 µM

CN(C)C(=O)c1ccc(S(=O)(=O)c2ccc(NC(=O)[C@@](C)(O)C(F)(F)F)c(Cl)c2)cc1
inactive: [2] | [9]
active: [1] 8.33 µM | [8] 10.5 µM

Nc1ncnc2nc(-c3ccc(N4CCOCC4)nc3)cc(-c3cccc(Br)c3)c12
active: [1] 11.8 µM | [6] 14.8 µM | [7] 23.5 µM
inactive: [9]

N#CC[C@H](C1CCCC1)n1cc(-c2ncnc3[nH]ccc23)cn1
inactive: [2] | [6] | [9]
active: [1] 16.6 µM | [7] 4.18 µM

COc1cc2nccc(Oc3ccc(NC(=O)NC4CC4)c(Cl)c3)c2cc1C(N)=O
inactive: [8]
active: [1] 2.35 µM | [2] 13.2 µM | [6] 16.6 µM | [9] 20.9 µM | [7] 0.264 µM | [10] 1.18 µM | [3] 20.9 µM | [4] 13.2 µM | [5] 18.7 µM

Cc1cc(-c2ccc(CC(=O)Nc3ccc(-c4cccnc4)cc3)cc2)ccn1
inactive: [2] | [7] | [10]
active: [1] 20.9 µM | [6] 23.5 µM | [4] 13.2 µM

CS(=O)(=O)c1cccc(CNc2nc(Nc3ccc4c(c3)CCC(=O)N4)ncc2C(F)(F)F)c1
active: [1] 23.5 µM | [6] 10.5 µM | [9] 16.6 µM | [7] 18.7 µM | [3] 18.7 µM | [4] 23.5 µM | [8] 6.62 µM

NCCc1ccc(O)c(O)c1
active: [1] 7.43 µM | [2] 20.9 µM | [7] 20.9 µM | [3] 8.33 µM | [8] 23.5 µM | [5] 8.33 µM

COc1ccc(C2=N[C@H](c3ccc(Cl)cc3)[C@H](c3ccc(Cl)cc3)N2C(=O)N2CCNC(=O)C2)c(OC(C)C)c1
inactive: [9] | [3] | [4]
active: [1] 4.69 µM | [2] 8.33 µM | [6] 5.26 µM | [7] 2.09 µM | [10] 2.35 µM | [8] 0.059 µM

Cc1ccccc1C(C(=O)NC1CCCC1)N(C(=O)Cn1cnc2ccccc21)c1cccc(F)c1 (stereo unspecified)
inactive: [9] | [10] | [4]
active: [1] 16.6 µM | [6] 18.7 µM | [7] 18.7 µM | [3] 3.32 µM

CC(C)C[C@H](NC(=O)[C@@H](O)[C@H](N)Cc1ccccc1)C(=O)O
active: [1] 20.9 µM | [2] 20.9 µM | [6] 20.9 µM | [7] 18.7 µM | [10] 20.9 µM | [3] 20.9 µM | [4] 20.9 µM

NNCCc1ccccc1
inactive: [6] | [9]
active: [1] 5.9 µM | [7] 5.9 µM | [10] 6.62 µM | [4] 9.35 µM

Cc1c(CN2CCN(C(=O)C(C)C)CC2)sc2c(N3CCOCC3)nc(-c3cnc(N)nc3)nc12
active: [1] 0.0526 µM | [2] 0.0372 µM | [6] 0.0166 µM | [7] 0.132 µM | [10] 0.0469 µM | [4] 0.0662 µM | [8] 0.0209 µM | [5] 0.0296 µM

COc1cc(Oc2ccnc3cc(OC)c(OC)cc23)ccc1NC(=O)NC(C)c1nccs1 (stereo unspecified)
inactive: [2] | [6]
active: [1] 16.6 µM | [10] 18.7 µM

COc1ccc(-c2ccc3c(N4CCOCC4)nc(N4C[C@@H](C)O[C@@H](C)C4)nc3n2)cc1CO
active: [1] 0.105 µM | [2] 1.05 µM | [6] 0.187 µM | [9] 4.69 µM | [7] 0.469 µM | [10] 0.833 µM | [3] 0.059 µM | [4] 0.187 µM | [8] 0.235 µM | [5] 0.469 µM

CC[C@H](Nc1ncnc2nc[nH]c12)c1nc2cccc(F)c2c(=O)n1-c1ccccc1
active: [1] 18.7 µM | [2] 23.5 µM | [6] 8.33 µM | [9] 16.6 µM | [7] 0.118 µM

CC(=O)NC(C)c1ccc(Oc2ccc(OC(C)C)cc2)cc1 (stereo unspecified)
active: [1] 16.6 µM | [2] 18.7 µM | [6] 10.5 µM | [9] 14.8 µM | [4] 18.7 µM

Clc1ccc(Nc2nnc(Cc3ccncc3)c3ccccc23)cc1
inactive: [9] | [8]
active: [1] 18.7 µM | [6] 11.8 µM | [7] 18.7 µM | [3] 11.8 µM | [4] 20.9 µM

Oc1cccc(-c2nc(N3CCOCC3)c3oc4ncccc4c3n2)c1
active: [1] 0.0679 µM | [2] 0.0152 µM | [6] 0.0191 µM | [7] 0.0679 µM | [10] 0.0679 µM | [4] 0.0762 µM

Cc1csc(NC(=O)c2sc3nc4c(c(C(F)(F)F)c3c2N)CCC4)n1
inactive: [1] | [2] | [6] | [10]
active: [7] 13.2 µM | [3] 20.9 µM

O=c1[nH]c(-c2ccc(C(F)(F)F)cc2)nc2c1CSCC2
active: [1] 7.43 µM | [6] 18.7 µM | [7] 18.7 µM
inactive: [2] | [4] | [8]

CC1(C)Cc2c(-c3ccccc3)c(-c3ccc(Cl)cc3)c(CC(=O)O)n2C1
active: [1] 20.9 µM | [2] 20.9 µM | [9] 23.5 µM | [7] 26.4 µM

CCc1ccc(CCOc2ccc(CC3SC(=O)NC3=O)cc2)nc1 (stereo unspecified)
active: [1] 8.33 µM
inactive: [2] | [6] | [9] | [10] | [4] | [5]

Cc1cc2c(C(C)C)c(O)c(O)c(C=O)c2c(O)c1-c1c(C)cc2c(C(C)C)c(O)c(O)c(C=O)c2c1O
active: [1] 18.7 µM | [6] 9.35 µM | [9] 14.8 µM | [7] 16.6 µM | [10] 13.2 µM | [3] 16.6 µM | [4] 18.7 µM | [5] 11.8 µM

COc1cccc2cc(-c3nc(C4CCC(C(=O)O)CC4)n4ncnc(N)c34)[nH]c12 (stereo unspecified)
active: [1] 0.662 µM | [2] 0.418 µM | [6] 0.187 µM | [9] 1.05 µM | [7] 0.469 µM | [10] 0.469 µM | [4] 0.469 µM

Cc1cccc(-c2nn(C(=S)Nc3ccccc3)cc2-c2ccnc3ccccc23)n1
inactive: [9]
active: [1] 16.6 µM | [6] 2.35 µM | [7] 16.6 µM | [3] 20.9 µM | [4] 18.7 µM

CO[C@@H]1[C@H](N(C)C(=O)c2ccccc2)C[C@H]2O[C@]1(C)n1c3ccccc3c3c4c(c5c6ccccc6n2c5c31)C(=O)NC4
active: [1] 2.64 µM | [2] 1.32 µM | [6] 0.935 µM | [9] 5.26 µM | [7] 4.69 µM | [4] 5.26 µM | [8] 1.66 µM | [5] 1.32 µM

O=C(O)COCCN1CCN(C(c2ccccc2)c2ccc(Cl)cc2)CC1 (stereo unspecified)
active: [1] 14.8 µM | [8] 0.296 µM
inactive: [2] | [9] | [7] | [5]

CCOC(=O)C1=C[C@]2(CC)CCCN3CCc4c(n1c1ccccc41)[C@@H]32
active: [1] 14.8 µM | [2] 18.7 µM | [6] 8.33 µM | [7] 11.8 µM | [10] 11.8 µM | [3] 20.9 µM | [4] 20.9 µM | [8] 11.8 µM

NC[C@H](O)c1ccc(O)c(O)c1
inactive: [6] | [9] | [3] | [5]
active: [1] 23.5 µM | [7] 23.5 µM | [10] 5.9 µM | [4] 18.7 µM

COc1ccc2c3n(c(=NC(=O)c4cccnc4)nc2c1OC)CCN3
active: [1] 4.69 µM | [2] 2.64 µM | [6] 1.87 µM | [7] 2.64 µM | [10] 5.9 µM | [4] 5.9 µM

N#Cc1ccc(C(c2ccc(C#N)cc2)n2cncn2)cc1
inactive: [6]
active: [1] 11.8 µM | [9] 3.72 µM | [4] 6.62 µM

CC(C)(C)OC(=O)CN(Cc1ccc(Cl)cc1)Cc1ccc([N+](=O)[O-])s1
active: [1] 20.9 µM | [3] 18.7 µM | [4] 20.9 µM
inactive: [6] | [9] | [10]

NC(=O)C1CCCc2c1[nH]c1ccc(Cl)cc21 (stereo unspecified)
active: [1] 3.32 µM | [10] 14.8 µM
inactive: [6] | [9] | [3] | [4]

COc1ccc(-c2c(-c3ccc(O)cc3O)n[nH]c2C)cc1
active: [1] 42.9 µM | [6] 19.1 µM
inactive: [9] | [7] | [4] | [5]

CC1(C)SCCN(S(=O)(=O)c2ccc(OCC#CCO)cc2)[C@@H]1C(=O)NO
inactive: [9]
active: [1] 1.87 µM | [3] 16.6 µM

Cc1ccc(N(CC2=NCCN2)c2cccc(O)c2)cc1
inactive: [6] | [9]
active: [1] 2.96 µM | [7] 20.9 µM | [4] 5.26 µM | [8] 11.8 µM

CC(C)NCC(O)COc1ccc(COCCOC(C)C)cc1 (stereo unspecified)
active: [1] 7.43 µM
inactive: [6] | [9] | [7] | [3] | [5]

Cc1cc([C@@H](C)Nc2ccccc2C(=O)O)c2nc(N3CCOCC3)cc(=O)n2c1
active: [1] 19.1 µM | [9] 8.55 µM | [7] 9.59 µM | [5] 2.7 µM
